Data as given in the supplement of paper PMC12632987.

Target: GABARAPL2, P60520
Experiment: median log2 fold change of GCK-ALFA target abundance (FLAG IP / Myc IP barcode read proportion) (log2 ratio); each designed protein is fused to an ALFA-tag nanobody in HEK293 cells to bring the named protein to FLAG-tagged glucokinase (GCK); Myc marks an untargeted standard; higher = target protein stabilised (more abundant)
Settings: target protein: 3xFLAG-MCP-GCK-ALFA reporter; HEK293 landing pad (RPLP)
Procedure, shortened: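 An ALFA-nanobody-fused binder library was recombined into HEK293 landing-pad cells and induced with 2 μg mL^−1 doxycycline. Cells were transfected with a plasmid expressing a FLAG-tagged target and a Myc-tagged standard. After 48 h, lysates underwent anti-FLAG and anti-Myc immunoprecipitation, and circular RNA barcodes were reverse transcribed, amplified and sequenced. Target abundance is the per-binder median log2 ratio of FLAG to Myc barcode read proportions. Barcodes needed ≥10^−7 proportion in both replicates, binders ≥3 barcodes per replicate, and a 10^−6 pseudocount was added; the two replicates were pooled.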

Chain of GABARAPL2, P60520 (P60520 whole entry, the tested form may be a part): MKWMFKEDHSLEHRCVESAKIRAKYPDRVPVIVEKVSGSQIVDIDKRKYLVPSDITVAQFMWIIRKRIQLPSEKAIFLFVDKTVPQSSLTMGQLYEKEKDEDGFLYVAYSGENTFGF

Binder | median log2 fold change
GBRAPL2_151_7319 (protein) GELEELEKKLKELIKKLEKLLEKLKKEKPEYETEVSTLLGGAEADLLLAEEAEDPEEKRRFLAEAAELAADAFKLIAEVLGSEEAKKLAEEAKKLLEKLK | 0.141
GBRAPL2_175_7336 (protein) SLKDEVLAALIEALELLAEKANDEVQDLLEAAMALLEVDGESALPQVAKLLEEAAKEAKDNPELQKLLKELAAAAKEAAEGGDLEEILARAQAIIKEIKA | 0.166
GBRAPL2_151_7306 (protein) SKKEKAIELLKEAAKTAEEAVKKLSEEQELEKTELELIAGGLEALAILVEETDDEEKIKKLVKEAAELVEDAAKLAEELGLEEEAKKLKELAKELKKLAE | 0.123
GBRAPL2_175_7330 (protein) SALEELLKRLAELLEELAEKLDDEASDLLLAAAALIEQDGVAAAKRAAELVKEAAKKVKDNPKLQAALEELAAALELIAAGKAPEEVKAELEKAEALLKE | 0.207
GBRAPL2_175_7334 (protein) SALDELLARLAALLDELSERADDETADLLDAAMALLELEGAAAAARVAELLREAAELAADNPRLRAALEELARAAALIAEGAAPEEVQAELDRAAALLAE | 0.086
GBRAPL2_151_7318 (protein) EELEELLKRLKKLAEKLAKLAEELAKEDPEHATEVETLVGGVEADIILAEEEEDEEEKRRHLLRAAELAADAAKLIAEVLKKEEAKKLAEEAKELAEKLK | 0.242
GBRAPL2_151_7326 (protein) SELERLLEKLKELLEKLEKLVEEAAKKDPSHEIELETLVGGAEADLLLAEEAPNDEEKRRFLKEAAELIKDAAELIAKITGSEEAKKLAEEAREILKELE | 0.164
GBRAPL2_151_7321 (protein) SELEKLKKEAEKLLEELEKLVKELEKKKPEKSTEVETLLGGAEADLILAEEAEDPEEKRRFLLEAAELLADAFKLIAKVLGSEKAKKLAKEAEELAKKLA | 0.168
GBRAPL2_175_7337 (protein) SLEDEVLEALIEALELLSEKADDEVSDLLDAAMALLETDGRAALPRVAELLKKASEEAKDNPELSALLEELAAAAKEFAEGGDLEEILKKAKEIIKKIKA | 0.0611
GBRAPL2_175_7332 (protein) SAREELVKRLAELALRLAEKADDETEDLLLAAAALLEEGGEENLKRAAELIKEAAKEIKDDERLKKAAAELAEAAELLIAGEDVEKAEEELRKAEELLEK | 0.136
GBRAPL2_151_7309 (protein) KLKEEVIEALERAAEAVEKAAEKLSPEQELERTELELIAGGMEAYAALVEETEDEEKIKEITRRAAEMVRDAAEIAKELGLEEEAKELEEIAKELEELAA | 0.0437
GBRAPL2_175_7335 (protein) SKKEEAIKKLIEALELLAEKANDEVQDLLEAAAAVLELDGESGIEQAAKIVKQAAKDAKDNPELQKLLKELAKALKLLAEGGDIEEVIKKAEKIIKELKK | 0.0436
GBRAPL2_151_7313 (protein) GWKEEALKALKEAAEAIEKAAEALPPEHELERTELELLAGGMDAYRALVEETDDREEIKRLLKDAAELVKDAAEIMEKLGKEEAAKKLKKIAEKLKKLAE | -0.0822
GBRAPL2_151_7308 (protein) SEKEKAIELLKKAAEAAEEAIKALSEDQELEKTEFELIAGGLEALAILIEEEDDEEKIKELVKRGAELVKDAAELAKKLGLEEQAKKLKEIAKELEKLSK | 0.202
GBRAPL2_151_7314 (protein) SWKEEALKALEKGAKAIEEFAKSLPEEHELERTEAELLAGGMEAYRALIEETDDEEEIKRLLKEAAELVKDAAEIAKELGFEKEAKELEKIAKELEKLAK | 0.164
GBRAPL2_151_7320 (protein) EELEELERRARELLEELEELVKELEEKKPEHSTEVETLVGGAEADLLLAEEAEDPEEKRRFLLEAAKLIRDAFELIAKILGSERAKELAEEAKELAKELE | 0.183

Binder | median log2 fold change
GBRAPL2_151_7323 (protein) SELEKLLKEAKKLLKKLEKLVKEAAKKDPKYETELETLVGGAEADLILAEEAKNDEEKREHLKRAAELIADAAELIAKITGSEEAKKLAEEAKELLKKLE | 0.39
GBRAPL2_175_7327 (protein) SEMEELIKRLVELLLRLAEKLDGLASDLLLAAAALLEEEGVDAAKRAAELVKEAAKEIKDNPKLKAAAEELARALKLIAEGAPPEEVKKELEKAEKLLEE | 0.118
GBRAPL2_151_7311 (protein) DLKEKAVKALEEAAKALEELAEKLSEEQELEKTEIELLAGGMDAYAILVEETEDEEEIKRIVKDAAELVEDAAKIAKELGLEEDAKKLKEIAKKLKELAK | -0.0443
GBRAPL2_175_7329 (protein) SERDELIKRLAELLEKLAEEVDGEASDLLLAAAALLEEEGIEAAKRVAELLKEAAKEIEGNEKLKKAAEALAEAAKLLAEGAPAEEVQKKLEEAEKLLKE | 0.194
GBRAPL2_151_7312 (protein) SLKEKAVEKLKEAAELVEEAAKALPESQELERTELELIAGGMDADAILIEETEDEEEIKKIIKESAERVEDAAKIAKKLGLEELAKKLEEKAKELKKLAE | 0.307
GBRAPL2_151_7317 (protein) SELEKLLKELKALAEELWKLAEELAKKDPSVATEVETLVGGVEADIILAEEEEDPEEKRKHLLEAAKLAKDAAELIAEVLKSEKAKKLAEKAKKLAEKLK | 0.0623
GBRAPL2_151_7324 (protein) SELEKLLKELKKLLEELEKLVKEASEKYPEYSIELETLAGGAEADILLAEEAKNDEEKRKYLKRAAELIADAAKLIAEITGDERAKKLAEEAKKILKELE | 0.242
GBRAPL2_175_7338 (protein) AARAALLARIIELLDELAERADDEVADLLDAAAAVLEEEGEAGAERAARLVAEAAREAADDPRLRAALEAVAAALAALAAGAAPAEVQALLDEAEAILAE | -0.358
GBRAPL2_175_7333 (protein) SARQELVKRIRDLLLKLAEKADDETQDLLLAAAALLEEGGEENLKRALELVKEAAKEEKNDATLQQAAAELAAALALLIEGKPVEEAQKEIDAAAKLLAK | 0.119
GBRAPL2_175_7339 (protein) AAYEKLLAEIIELLLEIAEKANDEVSDLLEAAAAVLETDGLAGAERAARLVKEAAEEAKDNPQLQEALKLIAEALKALAAGAAPEEVKKLLDKAKEVLKK | 0.22
GBRAPL2_151_7316 (protein) EWKEEALKALEEGAKAVEEFAKSLPESEELERTELELLAGGLDAYKALIEETDDEEEIRRLLKEAAELVEDAAEIAKKLGREEAAKKLEKIAKKLKELAE | 0.266
GBRAPL2_151_7315 (protein) SWKEEALKALEEAAEAIEEAAKKLPPEHELERTELELLAGGMDAYKALIEETDDEEEIKRLLKEAAELVKEAAEIMKKLGFEEEAKKLEKIAKELEKLAK | -0.126
GBRAPL2_151_7325 (protein) SELDELLKKLKELLERLEKLVKEAAKEKPEYETTLETLVGGAEADLLLAEEAENDEEKRRHLKEAAELIRDAAEEIAKITGKEEAKKLAEEAKKLLKELE | 0.129
GBRAPL2_175_7331 (protein) SATEEALKRIAELLERLAERLDGEASDLLLAAAALVEQQGVAAAARAAELVKEAAKLVADDPRLRAALEELAAALKLLAAGAAVEEVQAEIDRAEALLEA | 0.0704
GBRAPL2_151_7310 (protein) ELKEKVVKALKEAAKALEELAELLSPEHELEKTEIELIAGGMDAYAALVEETEDEEKIKEITKEAAELVEDAAKIAKELGLEEQAKKLEEIAKKLKELAA | 0.111
GBRAPL2_151_7307 (protein) SRKEEAIRLLEEAARTAEEAVEALPESKELEKTELELLAGGLDALAILVEEEDDEEKVRELVKEGAELTEDAARLARELGLEEQARRLEELSRRLKELAE | -0.403
